Reference: the supplement of paper PMC13380429

How the values were obtained:
[1] = system: Vero E6 infected with SARS-CoV-2; experiment: morphology score (similarity to uninfected cells); higher = more like uninfected cells; conditions: 24 h
[2] = system: Vero E6 infected with SARS-CoV-2; experiment: SARS-CoV-2 infection rate relative to infected DMSO; higher = more infection, active = 60 or less; conditions: 24 h

SMILES	morphology score [1]	SARS-CoV-2 infection rate [2]
C[C@]12C=CC(=O)C=C1CC[C@@H]1[C@@H]2CC[C@]2(C)OC(=O)CC[C@@H]12 [Testolactone] (10 µM)	0.176	80.5% (inactive)
CC(C)=CCC[C@](C)(O[C@@H]1O[C@H](CO)[C@@H](O)[C@H](O)[C@H]1O)[C@H]1CC[C@]2(C)[C@@H]1[C@H](O)C[C@@H]1[C@@]3(C)CC[C@H](O[C@@H]4O[C@H](CO)[C@@H](O)[C@H](O)[C@H]4O[C@@H]4O[C@H](CO)[C@@H](O)[C@H](O)[C@H]4O)C(C)(C)[C@@H]3CC[C@]12C [ginsenoside-RD] (10 µM)	0.0521	102% (inactive)
O=C1C=C2C=C[C@@H]3C[C@@]2(O1)[C@H]1CCCCN31 [securinine] (10 µM)	0.327	85.5% (inactive)
CC(C)(S)C(=O)N[C@@H](CS)C(=O)O [bucillamine] (10 µM)	-0.0447	107% (inactive)
O=c1[nH]cnc2nc[nH]c12 [hypoxanthine] (10 µM)	0.0617	108% (inactive)
COC1=CC(=O)C[C@@H](C)[C@]12Oc1c(Cl)c(OC)cc(OC)c1C2=O [griseofulvin] (10 µM)	0.0707	104% (inactive)
C[C@@]1(C(=O)O)NCCc2cc(O)c(O)cc21 [salsolinol-1-carboxylic-acid] (10 µM)	-0.0436	97.5% (inactive)
NCC1(CC(=O)O)CCCCC1 [gabapentin] (10 µM)	-0.108	109% (inactive)
CCCC(C)NC(=O)c1ccc(Cl)c(Cl)c1 (stereo not drawn) (10 µM)	-0.46	119% (inactive)
